# NOD2-RIPK2 inh = inhibitors of human NOD2-RIPK2 interaction. CHO BLA complementation NOD2-RIPK2, CCF4 ratio. inhibition, % at 4.98 µM. actives 0.38% (n = 360,000). AID 624267; in the data active = inhibition above about 21%;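 note: 0% = vehicle only and 100% = reference blocker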
# Mcl1 Noxa PPI = disrupts binding of human Mcl-1 to Noxa peptide. AID 1022. inhibition, % at 21.7 µM. Q07820. actives 1.5% (n = 220,000). TR-FRET Mcl-1/Noxa peptide binding, 2 h;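 active = compounds that cut the protein-peptide binding signal by more than 50% relative to plate controls in a single-dose test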;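 note: His-tagged Mcl-1 with rhodamine Noxa BH3 peptide and terbium anti-His antibody; 0% = Mcl-1 plus Noxa peptide wells and 100% = peptide-only wells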
# Target sequence (Q07820 whole entry, looked up): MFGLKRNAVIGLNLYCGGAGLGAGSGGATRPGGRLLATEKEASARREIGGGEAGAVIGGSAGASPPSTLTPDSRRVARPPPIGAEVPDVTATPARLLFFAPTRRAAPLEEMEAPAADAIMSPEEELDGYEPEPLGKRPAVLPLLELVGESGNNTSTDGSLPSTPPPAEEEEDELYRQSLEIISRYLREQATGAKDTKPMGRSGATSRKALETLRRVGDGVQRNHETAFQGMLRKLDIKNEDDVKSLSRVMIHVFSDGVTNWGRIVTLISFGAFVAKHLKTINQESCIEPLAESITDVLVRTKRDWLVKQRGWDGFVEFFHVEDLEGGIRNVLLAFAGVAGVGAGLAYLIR
# TLR9-MyD88 inh = inhibitors of human TLR9-MyD88 binding | Q9NR96+Q99836 | CHO BLA complementation TLR9-MyD88, CCF4 FRET ratio | inhibition, % at 4.98 µM | actives 0.21% (n = 340,000);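 active = inhibition above the mean over all tested compounds plus 3 SD, cut at about 21% in these data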;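 note: 0% = DMSO only wells and 100% = clavulanate BLA inhibitor control wells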
# TLR4-MyD88 BLA = blocks binding of human TLR4 to MyD88; AID 861; actives 0.18% (n = 200,000); HeLa CL3-4 TLR4/MyD88 BLA complementation, FRET ratio; inhibition, % at 8.4 µM; O00206+Q99836; in the data active = inhibition above about 25%;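 note: 0% = vehicle and 100% = reference inhibitor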
# Mcl-1 Bim block = disrupts Bim peptide binding to human Mcl-1; actives 0.1% (n = 190,000); Q07820; inhibition, % at 10 µM; Bead-based flow cytometry, Bim peptide-Mcl-1 binding; in the data active = inhibition above about 40%;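 note: 0% = no compound tracer wells and 100% = peptide blocker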
# Mcl1-Bid inh = Mcl-1/Bid interaction inhibition. AID 1021. inhibition, % at 21.7 µM. TR-FRET Mcl-1/Bid-Dy647 peptide binding, 1536-well. Q07820. actives 0.97% (n = 220,000);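 active = compounds that cut the binding signal by more than half at the single screening dose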;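 note: His-tagged Mcl-1 with europium anti-His antibody binding Bid BH3 peptide; 0% = Mcl-1 plus peptide wells and 100% = peptide-only wells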
# Numbers without * were called inactive; nt = not tested or not shown. A selection: hits, their analogues and other compounds. The true share with any hit is near 1.8%.
SMILES,NOD2-RIPK2 inh,Mcl1 Noxa PPI,TLR9-MyD88 inh,TLR4-MyD88 BLA,Mcl-1 Bim block,Mcl1-Bid inh
O=c1c(O[C@@H]2O[C@H](CO)[C@H](O)[C@H](O)[C@H]2O)c(-c2ccc(O)c(O)c2)oc2cc(O)cc(O)c12,nt,29,nt,nt,0,-9
COCCn1c(SCC(=O)NC(=O)NCc2ccccc2)nc2ccccc21,-8,8,-6,10,-1,56*
O=C(O)c1ccccc1NS(=O)(=O)c1ccc(NNC(=S)Nc2ccc(OC(F)F)cc2)c([N+](=O)[O-])c1,-7,112*,-6,-16,-2,95*
Cc1cc(C)n(Cc2cccc(F)c2)c(=O)c1C#N,-6,13,-10,-14,-9,96*
O=C(c1ccc(S(=O)(=O)N2CCc3ccccc3C2)cc1)N1CCCCC1,-1,1,4,-4,-2,-13
COc1ccc(/C=C/c2nc3ccccc3c(=O)o2)cc1,7,nt,3,nt,nt,nt
Nc1cc(S(=O)(=O)N2CCOCC2)ccc1N1CCCCC1,-1,nt,-5,nt,nt,nt
C[C@@H]1CN([C@@H](C)CO)C(=O)CCCn2nncc2CO[C@H]1CN(C)C(=O)C1CC1,7,nt,-1,nt,nt,nt
CCOC(=O)c1[nH]c2ccc(Cl)cc2c1NC(=O)/C=C/c1ccc2c(c1)OCO2,2,23,-6,-1,-3,-21
O=C(Nc1nccs1)c1ccc(COc2ccc(F)cc2)o1,-12,56*,-3,2,24,-7
Cc1ccc(NC(=O)c2ccc(Cl)c(N3C(=O)C=CC3=O)c2)cc1,51*,57*,18,19,-8,29
CC(C(=O)Nc1cc([N+](=O)[O-])ccc1Cl)N1CCN(c2ccc(O)cc2)CC1 (stereo not drawn),1,78*,10,-11,-1,-62
CCc1cccc(CC)c1NC(=S)N1CCn2cccc2C1c1cccnc1 (stereo not drawn),10,17,7,-18,22,75*
O=C(COC(=O)CCS(=O)(=O)c1ccccc1)Nc1ccc(N2CCCCC2)cc1,-12,nt,1,nt,nt,nt
COc1ccc(C2=NC(=O)/C(=C\c3cc(OC)c(OC)c(OC)c3)O2)cc1,-5,32,-2,9,-7,54*
CCN(CC(=O)Nc1c(C(=O)OC)[nH]c2ccc(Cl)cc12)c1ccc2c(c1)OCO2,5,43,-4,-4,6,59*
CCOC(=O)C1CCCN(Cc2cccs2)C1 (stereo not drawn),-13,15,-9,-6,0,55*
COC(=O)[C@H](Cc1c[nH]c2ccccc12)NC(=O)NCc1ccc(OC)cc1,-9,nt,-15,nt,nt,nt
O=c1nc(/C=C/c2cc([N+](=O)[O-])ccc2Cl)cc(C(F)(F)F)[nH]1,-7,13,-6,5,2,2
FC(F)(F)c1ccc(Cl)c(N/N=C/c2ccc(N3CCOCC3)s2)c1,-8,67*,5,-10,2,-22
COc1ccccc1NC(=O)c1cc2cc(Br)ccc2cc1O,7,88*,8,nt,nt,-34
CCN(CC)C(=O)C(=O)Nc1ccc(OCc2ccccc2)cc1,4,1,5,6,1,-30
COc1cccc(C(=O)Nc2ccc3c(c2)C(=O)c2ccccc2C3=O)c1,2,75*,0,-3,5,74*
O=C(Cc1csc(N2CCOCC2)n1)N/N=C/c1ccc(O)c(O)c1O,-1,85*,4,6,2,-40
COc1ccc(S(=O)(=O)N2CCOCC2)cc1NC(=O)COc1ncnc2ccccc12,-5,4,-4,-1,0,0
SMILES,NOD2-RIPK2 inh,Mcl1 Noxa PPI,TLR9-MyD88 inh,TLR4-MyD88 BLA,Mcl-1 Bim block,Mcl1-Bid inh
COc1cc(-c2nc3cnccn3c2Nc2ccccc2)ccc1O,-13,55*,2,2,0,-20
O=C(Nc1ccc(Oc2ccsc2C(=O)O)cc1)c1ccccc1F,3,nt,-21,nt,nt,nt
Oc1ccc(Cl)cc1/C=C/c1ccc2cccc(O)c2n1,5,46,13,-4,-1,-38
O=C(c1cccs1)N1CCC(c2nc3c(nnn3Cc3c(Cl)cccc3Cl)c(=O)[nH]2)CC1,4,nt,8,nt,nt,nt
CCOC(=O)N1CCC(N2CCN(S(=O)(=O)c3ccc(Cl)cc3)CC2)CC1,6,23,-7,1,2,55*
CCCNC(=O)C1CCN(c2cc(-c3ccccc3)nc3ncnn23)CC1,3,69*,6,0,0,-4
O=C(CN1CCN(c2ccccc2O)CC1)Nc1cc([N+](=O)[O-])ccc1Cl,-17,67*,0,-10,-2,-25
O=C(Nc1nnc(-c2ccco2)s1)C1CCN(S(=O)(=O)c2ccc(Cl)cc2)CC1,5,nt,-5,5,2,nt
Cc1ccc2cc3c(N)c(C(=O)N4CC(=O)Nc5ccccc54)sc3nc2c1,nt,58*,nt,9,0,8
COCCn1cnnc1SCC(=O)Nc1cccc(S(=O)(=O)N2CCCCCC2)c1,-1,2,-2,-12,-1,54*
O=C(NCc1ccc(F)cc1)C1CCCN1C(=O)NCc1ccccc1 (stereo not drawn),-5,52*,0,-6,1,2
COc1ccc2cc3c(N)nn(C(=O)Cc4ccc(Cl)cc4)c3nc2c1,-2,25,9,4,0,66*
O=C(NCCNC(=O)c1ccccc1Br)c1cccnc1,0,nt,0,nt,nt,nt
CCCCc1nnc(NC(=O)CSCc2cc(=O)n3cc(C)sc3n2)s1,-6,nt,0,nt,nt,nt
COc1ccc(NS(=O)(=O)c2cccc(C(=O)NCC(c3cccs3)N3CCOCC3)c2)cc1 (stereo not drawn),-12,nt,-5,nt,nt,nt
CN(C)c1ccc(C(=O)C(O)c2ccccc2Cl)cc1 (stereo not drawn),-10,nt,-2,nt,nt,nt
Cc1nc2ccccc2n1Cc1ccccc1,9,nt,-14,nt,nt,nt
CCOc1ccc(NC(=O)C2CCN(C(=O)C3CC(=O)N(c4ccc(C)cc4)C3)CC2)cc1 (stereo not drawn),-2,nt,-11,nt,nt,nt
O=C(CCNS(=O)(=O)c1cccc2nsnc12)Nc1ccc2c(c1)OCCO2,-1,21,7,0,0,-6
Cc1ccccc1OCCCC(=O)Nc1ccc(N2CCOCC2)cc1,6,51*,6,-2,35,-27
NC(=O)CSc1nc2scc(-c3ccco3)c2c(=O)n1-c1ccccc1,3,55*,-27,-6,0,6
COc1ccccc1N1CCN(C(=O)CSc2nc3ccccc3o2)CC1,-2,-42,-7,2,-2,-86
COc1ccc(C(=O)CCC(=O)Nc2cccc(Cl)c2)cc1,-27,7,0,-15,-1,10
O=C(CCN1C(=O)c2ccccc2C1=O)Nc1ccc(-c2nc3ccccc3s2)cc1,-4,5,-12,-1,1,18
Oc1c(Br)cc(/C=N/Nc2ccc(Cl)nn2)cc1Br,12,nt,3,nt,nt,nt
COCCNC(=O)C1(C)CCCN(CCOc2ccc(Cl)cc2)C1 (stereo not drawn),4,nt,nt,nt,nt,nt

# Screening data from PubChem.
